Experimental data as given in PubChem BioAssay AID588342 (National Center for Advancing Translational Sciences (NCATS), 2011).
Out of some 360,000 compounds screened, about 25,000 (6.9%) were called active. Where a call stands in place of a potency, no number is given. Roughly 9% stayed inconclusive and do not appear here. Calls follow the shape of the dose curve; as a rule, active = well fitted inhibition curve with a large enough effect; inconclusive = small, poorly fitted or top-dose-only effect; inactive = flat fitted curve, though single readings scatter. The sample as a whole holds a higher share of actives than the screen did.

target: Luciferin 4-monooxygenase (Photinus pyralis) (UniProt P08659); assay: qHTS profiling assay for firefly luciferase inhibitor/activator using purifed enzyme and Km concentrations of substrates (counterscreen for miR-21 project); settings: purified FLuc, luminescence inhibition; series mostly up to 57.5 µM; also: nearly all actives have a fitted effect of over 55% in size
Sequence (P08659 whole entry, looked up): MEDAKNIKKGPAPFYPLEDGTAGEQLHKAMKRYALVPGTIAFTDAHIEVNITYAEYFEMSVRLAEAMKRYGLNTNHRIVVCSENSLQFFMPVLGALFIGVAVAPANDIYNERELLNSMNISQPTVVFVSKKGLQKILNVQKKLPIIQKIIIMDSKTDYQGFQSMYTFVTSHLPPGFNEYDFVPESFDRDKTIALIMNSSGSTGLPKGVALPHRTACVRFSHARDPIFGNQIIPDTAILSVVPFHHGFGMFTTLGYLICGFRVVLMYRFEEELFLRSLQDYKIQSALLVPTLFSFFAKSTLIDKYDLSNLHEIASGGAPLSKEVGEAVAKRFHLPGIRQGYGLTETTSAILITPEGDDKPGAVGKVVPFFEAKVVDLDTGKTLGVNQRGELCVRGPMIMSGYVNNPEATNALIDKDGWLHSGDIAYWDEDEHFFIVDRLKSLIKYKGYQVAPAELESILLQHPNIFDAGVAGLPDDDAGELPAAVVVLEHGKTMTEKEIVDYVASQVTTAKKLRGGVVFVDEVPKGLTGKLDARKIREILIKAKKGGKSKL
How it was run: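 Purified P. pyralis luciferase (10nM final) with 10uM D-luciferin and 10uM ATP (Km levels) in 50mM Tris acetate pH 7.5, 10mM Mg acetate, 0.01% Tween-20, 0.05% BSA; qHTS 6-point titration, ~60 µM downward; luminescence read.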
Potency is read from the fitted curve at half-maximal effect.

Row | SMILES | Potency
1 | COc1cc(C)c(Cl)cc1S(=O)(=O)n1ccnc1 | inactive
2 | O=c1[nH]c2cc(Br)ccc2n2cccc12 | inactive
3 | COc1ccc(C2=NN(C(=O)CSc3nnnn3C)C(c3ccco3)C2)cc1 (centres undefined) | inactive
4 | COC(=O)c1ccc(CSc2nc3cc(Cl)ccc3o2)cc1 | inactive
5 | COc1ccc(N2CCN(C(=O)/C(C#N)=C/c3ccccc3)CC2)cc1 | inactive
6 | C/C(=N\NC(=O)c1cccnc1)c1ccc(-c2ccccc2)cc1 | inactive
7 | Cc1nn(-c2nc(-c3ccccc3)cc(C(F)(F)F)n2)c(C)c1Cl | inactive
8 | Cc1ccc(SCC(=O)c2cc(C)c(OC(=S)N(C)C)c(C)c2)cc1 | 8.49 µM (active)
9 | O=C(NNC(=O)c1cc2c(s1)CCCC2)c1ccccc1 | 26.9 µM (active)
10 | CCOc1ccccc1C(=O)Nc1ccc(S(=O)(=O)N2CCCCC2c2cccnc2)cc1 (centres undefined) | inactive
11 | COc1ccc(NC(=O)CN2C(=O)COc3ccc(S(=O)(=O)N4CCOCC4)cc32)cc1 | inactive
12 | COc1ccc(CCc2nc(-c3cccs3)no2)cc1 | 19 µM (active)
13 | CC(C)(C)c1ccc(C(=O)Nc2ccc3c(c2)CCCN3C(=O)c2cccs2)cc1 | inactive
14 | Cc1ccn2c(=O)c(C(=O)NCCC3=CCCCC3)c(O)nc2c1 | inactive
15 | O=C(CSc1nc2nccnc2c(=O)n1CCc1c[nH]c2ccccc12)Nc1ccccc1F | inactive
16 | Cc1cc(C)cc(NS(=O)(=O)c2ccc(-c3cc(C)no3)s2)c1 | inactive
17 | CC(C)(C)OC(=O)N1CCC(c2c(C(=O)N3CCN(c4cccc(Cl)c4)CC3)cnn2-c2cccc(Cl)c2)CC1 | inactive
18 | O=C(CSc1nnc(-c2ccccc2O)o1)NC1CCCCC1 | inactive
19 | COc1cc(CN2CCC(C(N)=O)CC2)ccc1OCc1ccccc1 | 10.7 µM (active)
20 | Cn1c(CNC(=O)c2ccccc2F)nnc1SCc1ccc(F)cc1 | inactive
21 | Cc1ccn(-c2cccc(-n3ccc(C)n3)n2)n1 | 3.38 µM (active)
22 | COc1ccc(N2CCN(S(=O)(=O)CCNC(=O)C(c3ccccc3)c3ccccc3)CC2)cc1 | inactive
23 | CCc1c(-c2ccccc2)nc(N)c(C#N)c1-c1cccs1 | inactive
24 | CCC(C)(C)NC(=O)CN(Cc1cccs1)C(=O)CNS(=O)(=O)c1ccc(F)cc1 | inactive
25 | CCOC(=O)c1c(NC(=O)c2ccc(S(=O)(=O)N3CCCC(C)C3)cc2)sc2c1CCN(C(C)C)C2 (centres undefined) | inactive
26 | N=C1C(=O)OCC1c1ccccc1NC(=O)CN1CCCCC1 (centres undefined) | inactive
27 | C[C@H](OC(=O)n1ccnc1)[C@@H]1O[C@@]2(C)CCC[C@@H]1O2 | inactive
28 | CCC(=O)Nc1c(C)n[nH]c1C | inactive
29 | CCn1cc(C(=O)NCCc2ccccc2)c(=O)c2cc(S(=O)(=O)N3CCCCCC3)ccc21 | inactive
